# Bioassay records as filed in PubChem.
# FEN1 inh = qHTS Assay for the Inhibitors of Human Flap endonuclease 1 (FEN1); Potency, µM (highest dose often 114 µM), without a hit: at the top dose activity change, negative = inhibition, most hits filed as inhibitors; hit rate 0.35% among 390,000; P39748; Recombinant FEN1 flap cleavage, fluorescence, 15 min; further: on the % scale 0 is the no-effect control and ±100 the full control effect; nearly all actives have a fitted effect of over 65% in size
#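 Steps: FEN1 (10 nM) dispensed; compound added by pin tool; 15 min at room temperature; substrate added to 50 nM final; reads at 0 min and 15 min; data normalized and fitted (four-parameter Hill).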
# POLH inh = qHTS for Inhibitors of Polymerase Eta; recombinant Pol eta, fluorescent DNA replication assay; Potency, µM (doses to about 114 µM), for the others: top-dose activity change, negative = inhibition, usual class: inhibitors; hit rate 1.2% among 390,000; AID 588591, 2011; further: on the % scale 0 is the no-effect control and ±100 the full control effect
#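 Pol eta (10 nM) was preincubated with compounds for 15 min at room temperature, after which fluorescent replication substrate (50 nM final) was added to start the reaction. Fluorescence was read kinetically at 0 and 10 min.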
# WRN helicase inh-1 = qHTS for Inhibitors of WRN Helicase; AID 651768, 2012; Potency, µM (titrated, usually from 114 µM), without a hit: at the top dose activity change, negative = inhibition, hits mostly inhibitors; WRN helicase unwinding, fluorescent forked duplex, kinetic; hit rate 0.46% among 360,000; further: on the % scale 0 is the no-effect control and ±100 the full control effect; nearly all actives have a fitted effect of over 55% in size
#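 Screening of the MLSMR collection measured strand separation of a quenched forked DNA duplex (100 nM) by 20 nM WRN with 2 mM ATP, all final. Compounds were preincubated with enzyme 15 min at room temperature.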
# Pol beta inh = qHTS Assay for Inhibitors of DNA Polymerase Beta | Pol beta primer extension/strand displacement, fluorescence kinetic | P06746 | Potency, µM (series often up to 114 µM), for the others: at the top dose activity change, negative = inhibition, most hits filed as inhibitors | hit rate 1.3% among 340,000; further: on the % scale 0 is the no-effect control and ±100 the full control effect
#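 Preincubation: enzyme (10 nM) with compound, 15 min, RT. Reaction: substrate added to 50 nM final. Reads: 0 and 10 min. Analysis: normalized, Hill fit.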
# POLK inh = qHTS for Inhibitors of Polymerase Kappa; DNA polymerase kappa (Homo sapiens), Q9UBT6; purified Pol kappa, fluorescent DNA synthesis assay, 10 min; Potency, µM (titrated, usually from 107 µM), inactives show top-dose activity, negative = inhibition, most hits filed as inhibitors; hit rate 0.53% among 400,000; AID 588579, 2011; further: on the % scale 0 is the no-effect control and ±100 the full control effect
#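 Readout: fluorescence, taken kinetically at 0 and 10 min. Conditions: 10 nM Pol kappa, 15 min RT compound preincubation, 50 nM substrate final. Controls: enzyme-free buffer wells.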
# Pol iota inh = qHTS for Inhibitors of Polymerase Iota. DNA polymerase iota (Homo sapiens), Q9UNA4. Pol iota fluorescent replication assay, 10 min. Potency, µM (titrated, usually from 115 µM), for inactives: at the highest dose activity, negative = inhibition, hits mostly inhibitors. hit rate 1% among 390,000
#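 Pol iota at 10 nM preincubated 15 min with compounds at room temperature; reaction started with fluorescent substrate, 50 nM final. Fluorescence read kinetically at 0 and 10 min; buffer-only wells as negative control.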
# WRN helicase inh-2 = qHTS for Inhibitors of WRN Helicase: Confirmatory Assay for Cherry-picked Compounds; shares compounds with WRN helicase inh-1; WRN helicase DNA unwinding, fluorescence kinetic; Potency, µM (titrated, usually from 57.1 µM), inactives show at the highest dose activity, negative = inhibition, most hits filed as inhibitors; hit rate 63% among 610; AID 720497, 2013; further: nearly all actives have a fitted effect of over 65% in size
# TO DNA binding = qHTS for Inhibitors of WRN Helicase: Thiazole Orange DNA Binding Counterscreen. shares compounds with WRN helicase inh-1. thiazole orange DNA binding displacement, fluorescence. Potency, µM (highest dose often 57.1 µM), inactives show at the highest dose activity change, negative = inhibition, actives largely listed as inhibitors. hit rate 10% among 610. AID 720499, 2013;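 further: drop in dye fluorescence marks compound binding to DNA; on the % scale 0 is the no-effect control and ±100 the full control effect; nearly all actives have a fitted effect of over 60% in size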
# BLM helicase inh = qHTS for Inhibitors of WRN Helicase: BLM Helicase Counterscreen for WRN Inhibitors. shares compounds with WRN helicase inh-1. Recombinant BLM helicase DNA unwinding, red fluorescence. Potency, µM (highest dose often 57.1 µM), without a hit: at the top dose activity change, negative = inhibition, hits mostly inhibitors. hit rate 60% among 610. AID 720503, 2013; further: nearly all actives have a fitted effect of over 60% in size
# * marks the source's active call; other numbers are inactive results; ? = inconclusive; / = not tested or not shown; [ ] = another dose, or the depositor's remark. In the library only some 2.4% were active in any assay of this set; here they are far more common. The call rests on the fitted dose curve; in most records, active means well fitted curve in the direction sought with a large enough effect; inconclusive means small, poorly fitted or top-dose-only effect, or another doubt; inactive means no such curve, though single readings can be large; an effect the other way counts as inactive or inconclusive. Potency means the concentration at half of the fitted maximal effect.
SMILES,FEN1 inh,POLH inh,WRN helicase inh-1,Pol beta inh,POLK inh,Pol iota inh,WRN helicase inh-2,TO DNA binding,BLM helicase inh
CC1=C(SCc2ccccc2)C(=O)c2ccccc2C1=O,?,32µM*,?,/,-11%,3.2µM*,?,?,24µM*
CN(C)/C=C1/C(=O)N(c2ccc([N+](=O)[O-])cc2)N=C1c1ccccc1,/,/,/,23%,/,/,/,/,/
CC(=O)N(C1=C(Cl)C(=O)c2ccccc2C1=O)C1CCCCC1,?,-10%,14µM*,7%,-13%,?,-27%,-16%,?
Cc1nn(CCc2nc(-c3ccco3)cs2)c2[nH]c(=O)cc(C(F)(F)F)c12,?,32µM*,35µM*,22µM*,35µM*,13µM*,?,-14%,22µM*
CCN(CC)c1ccc(N=C2C=CC(=O)C=C2NC(C)=O)cc1,?,-5%,18µM*,/,?,45µM*,-13%,-11%,-23%
COc1ccc(-c2csc3nc(-c4ccc(C)cc4)oc(=O)c23)cc1OC,-4%,?,?,?,4%,?,12µM*,85%,1.9µM*
NC(=S)NS(=O)(=O)c1ccc(N)cc1,/,/,/,/,5%[19.4 µM],/,/,/,/
Cc1nnc(NCc2ccccc2)c2c1nnn2Cc1ccccc1Cl,0%,-19%,/,0%,-13%,32%,/,/,/
CN(C)c1ccc(C=Cc2nccc3ccccc23)cc1,/,/,79µM*,/,/,/,?,221%,?
CS(=O)(=O)c1ccc(Cn2c3c(c4cc(F)cc(F)c42)CCC[C@H]3CC(=O)O)cc1,/,/,/,/,-8%[19.4 µM],/,/,/,/
CCc1nnc(NS(=O)(=O)c2ccc(N/C=C\C(=O)c3cccc4ccccc34)cc2)s1,-9%,45µM*,27µM*,-18%,-7%,-15%,24µM*,-21%,27µM*
CC1(C)Cc2c(C#N)c(N3CCN(C(=O)c4ccccc4Cl)CC3)nc(-c3ccco3)c2CS1,-4%,10µM*,35µM*,20µM*,79µM*,?,-13%,2%,?
O=C(CC1Nc2cccc3cccc(c23)NC1=O)Nc1ccccc1 (stereo unspecified),2%,-18%,-4%,3%,-9%,51%,/,/,/
Oc1c(C(Nc2ccccn2)c2ccccc2)ccc2cccnc12 (stereo unspecified),-7%,/,/,/,-1%,-4%,/,/,/
COc1cccc(NS(=O)(=O)c2ccc3[nH]cc(C(=O)N4CCCCCC4)c(=O)c3c2)c1,10%,?,/,?,-18%,?,/,/,/
CCCCCNC(=O)c1ccc2c(=O)n(CCOC)c(=O)[nH]c2c1,5%,-17%,8%,-1%,-3%,20%,/,/,/
CC1(OC(=O)C2CCCC2)C(=O)C=C2C=C(c3ccsc3)N(C3CCCCC3)C=C2C1=O (stereo unspecified),-24%,-4%,-2%,-18%,-22%,37%,/,/,/
COC(=O)C(Cc1c[nH]c2ccccc12)NC(=O)c1cc(-c2ccc(OC)c(OC)c2)oc1C (stereo unspecified),79µM*,?,89µM*,-17%,-26%,?,-25%,8%,-19%
Cc1ccc(S(=O)(=O)N2CCN(c3nc(-c4cccs4)nc4cccnc34)CC2)cc1,11%,/,/,/,-15%,7%,/,/,/
CC1(C)CC(=O)C(C(C2=C(O)CC(C)(C)CC2=O)c2ccc(O)c([N+](=O)[O-])c2)=C(O)C1,79µM*,?,?,-1%,-8%,?,22µM*,?,-24%
C/C(=N\NC(=O)c1cnccn1)c1ccc([N+](=O)[O-])cc1,-2%,-17%,10%,11%,3%,16%,/,/,/
CCc1ccc(/C=C2/SC(N3CCOCC3)=NC2=O)cc1,4%,-21%,-8%,22%,4%,40%,/,/,/
COc1ccc(/C=C2\C(=O)ON=C2c2ccccc2)cc1,-10%,10%,32µM*,-2%,-5%,?,-23%,-4%,-25%
COc1ccc([N+](=O)[O-])c(S(=O)(=O)c2ccccc2)n1,2%,-6%,32µM*,21%,1%,14µM*,?,-8%,-19%
CC(C)(C)CC(C)(C)N=C1Nc2ccc([N+](=O)[O-])cc2N[C@]12C[C@H]1CCCC(=O)N3CC[C@@H](C2)[C@@H]13,3%,/,/,/,5%,24%,/,/,/
SMILES,FEN1 inh,POLH inh,WRN helicase inh-1,Pol beta inh,POLK inh,Pol iota inh,WRN helicase inh-2,TO DNA binding,BLM helicase inh
N#Cc1ncc(Cc2ccccc2)nc1C#N,8%,40µM*,1.7µM*,7%,-13%,33%,-10%,-7%,-19%
COc1ccc(NC(=O)CN(C)CC(=O)Nc2ccccc2SC)cc1,-1%,-9%,28µM*,-18%,-4%,9%,-13%,-9%,-21%
Cc1cccc(NC(=O)CCc2nc3sc4c(c3c(=O)[nH]2)CCCC4)c1,0%,?,-2%,/,0%,17%,/,/,/
Cc1ccc(C(=O)NNC(=O)c2ccc(S(=O)(=O)N3CCCCC3)cc2)cc1,-16%,-2%,35µM*,/,-17%,?,-17%,-2%,?
CCc1ccc2c(c1)C(NC(C)=O)C(=O)N2CCN1CCOCC1 (stereo unspecified),?,?,45µM*,8%,-5%,2.2µM*,?,-5%,19µM*
CCOC(=O)c1c(C)[nH]c(C)c1S(=O)(=O)NCC(=O)Nc1cccc(SC)c1,-1%,-2%,/,-16%,-30%,-16%,/,/,/
O=C(C[n+]1cccc2cc(Cl)ccc21)c1ccc(Br)cc1,-17%,/,/,/,-13%,40%,/,/,/
Cc1ccc(NC(=O)N/C=C/c2ccco2)cc1,-15%,50µM*,?,22µM*,50µM*,20µM*,-23%,-28%,14µM*
